# This is a sample that favours compounds with a hit; in the whole collection about 5.7% have one here.
# HT1080 IDH1KD tx: toxicity to HT-1080 IDH1 knockdown cells (counter line); Potency, µM (top dose mostly 46.1 µM), most hits filed as cytotoxic; HT-1080 IDH1 knockdown viability, ATP luminescence, 48 h; actives 2% (n = 360,000); AID 686971
#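 Using the IDH1-knockdown HT-1080 line run in the same batch and compound series as the NT line, viability after 48 h at 37 °C was determined by CellTiter-Glo luminescence and expressed as % activity.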
# KB-V1 cytotox: kills drug-selected multidrug resistant KB-V1 cells; KB-V1 MDR cells viability, CellTiter-Glo, 72 h; Potency, µM (doses to about 46.1 µM), actives largely listed as cytotoxic; actives 3.4% (n = 400,000); AID 1347076; note: nearly all actives have a fitted effect of over 60% in size
#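 In this primary screen, KB-V1 cells overexpressing P-gp are incubated with library compounds (lowest to highest concentration) for 72 h at 37 degrees C before a luminescent ATP viability read.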
# KB-3-1 tox: KB-3-1 parental cell cytotoxicity; KB-3-1 viability, CellTiter-Glo ATP luminescence, 72 h; Potency, µM (doses to about 46.1 µM), actives largely listed as cytotoxic; actives 1.4% (n = 400,000); AID 1347075; note: nearly all actives have a fitted effect of over 60% in size
#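 KB-3-1 cells, DMEM (no phenol red) + 10% FBS; compound by pin transfer, 72 h, 37 °C. Readout: CellTiter-Glo luminescence after 10 min. Data normalized, curve-fitted.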
# HT1080NT lethal: kills 2HG-producing HT-1080-NT fibrosarcoma cells. HT-1080-NT fibrosarcoma viability, CellTiter-Glo ATP luminescence, 48 h. Potency, µM (highest dose often 46.1 µM), hits mostly cytotoxic. actives 1.6% (n = 360,000);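 note: NT is the 2HG producing partner of a matched IDH1 knockdown line; nearly all actives have a fitted effect of over 55% in size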
#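 Viability of the 2HG-overproducing fibrosarcoma line after 48 hours of compound exposure at 37 degrees C was determined by luminescence with CellTiter-Glo, and concentration-effect curves were then fitted and categorized.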
# Hits are given with their value; . = inactive; ? = inconclusive; / = no result shown; ! = not active in a repeat. Calls come from the whole dose curve; as a rule, active = well fitted curve in the direction sought with a large enough effect; inconclusive = small, poorly fitted or top-dose-only effect, or another doubt; inactive = no such curve, though single readings can be large; an effect the other way counts as inactive or inconclusive.
SMILES,HT1080 IDH1KD tx,KB-V1 cytotox,KB-3-1 tox,HT1080NT lethal
Cc1cccc(-n2c(/C=C/c3cn(C)c4ccccc34)nc3ccccc3c2=O)c1,/,.,.,/
Cc1ccc(Oc2cc(NN3CCCCC3)c([N+](=O)[O-])cc2[N+](=O)[O-])c([N+](=O)[O-])c1,.,?,.,.
CCCCn1c(=O)c(C(=O)Nc2ccccn2)c(O)c2ccccc21,.,.,10µM,.
CCC(=Nc1ccc(OC)cc1OC)c1c(O)[nH]c(=O)[nH]c1=O,.,10µM,?,.
O=C1NC(=O)N(c2ccccc2)C(=O)/C1=C\C=C\c1ccccc1,5.17µM,?,?,?
Cc1ccc(NC(=O)c2ccc(C)c(S(=O)(=O)N3CCCCC3)c2)nc1,.,.,.,.
C[n+]1c(-c2ccccc2)c2cc(N)ccc2c2ccc(N)cc21,1.3µM,.,2.9µM,6.5µM
Cc1ccc(C(=O)Nc2ccccc2)cc1S(=O)(=O)N1CCCC1,/,15µM,?,/
NS(=O)(=O)c1ccc(CCNc2ccn3nc(-c4cccc(C(F)(F)F)c4)cc3n2)cc1,.,.,.,?
CCCCCCn1c(=O)c(C(=O)Nc2ncccc2O)c(O)c2ccccc21,.,?,7.3µM,.
CC(N)C(=O)OC(C)(C)Cc1ccc(Cl)cc1 (stereo not given),.,.,.,?
Cc1ccc2c(c1)C1CN(C)CCC1N2C(=O)Nc1ccc(Cl)cc1 (stereo not given),?,?,.,?
Cc1cccc(C)c1-n1nnnc1C(c1ccccc1)N1CCC2(CC1)C(=O)NCN2c1ccccc1 (stereo not given),?,.,?,?
C=C1C(O)[C@@H]2O[C@]3(CC[C@H](/C=C/C(C)[C@@H]4CC(C)=CC5(O[C@H](C[C@@](C)(O)C(=O)O)CCC5O)O4)O3)CC[C@H]2O[C@@H]1C(O)CC(C)[C@H]1OC2(CCCCO2)CCC1C (stereo not given in full),0.0082µM,.,?,?
[O]=[Sb]([OH])([OH])[c]1ccccc1,/,.,?,/
Oc1ccc2c3c1OC1c4oc5ccccc5c4C[C@@]4(O)[C@@H](C2)N(CC2CC2)CC[C@]314 (stereo not given in full),?,?,.,?
c1ccc(N2CCN(c3ccccc3)CC2)cc1,/,.,.,/
O=C(c1ccc2c3c(cccc13)CC2)C1CCCN(CC2CC2)C1 (stereo not given),16.4µM,?,.,?
c1ccc(/N=C2\N=C(Nc3ccccn3)c3ccccc32)nc1,.,2.91µM,.,?
Nc1c2c(nc3sc4c(c13)CCCCC4)CCCC2,?,?,29µM,?
CC(=O)N1Cc2cnnn2-c2ccccc2C1C#N (stereo not given),.,.,.,.
CC1CCN(c2cc(Br)c([N+](=O)[O-])cc2F)CC1,.,.,.,.
CCCCCCn1c(=O)c(C(=O)Nc2cnccn2)c(O)c2ccccc21,?,1.3µM,2.1µM,.
COc1ccc(N=C(C)c2c(O)[nH]c(=O)[nH]c2=O)cc1,?,?,.,?
CNC(=O)C[C@H]1CC[C@@H]2NC[C@H](O)COC[C@H]2O1,.,.,.,.
SMILES,HT1080 IDH1KD tx,KB-V1 cytotox,KB-3-1 tox,HT1080NT lethal
CCOc1ccc(N2C(=O)NC(=O)/C(=C/c3cnc(SC)nc3)C2=O)cc1,.,.,.,.
COc1cccc(NP(=O)(Oc2ccccc2Cl)Oc2ccccc2Cl)c1,?,?,.,20.6µM
O=C(O)c1ccccc1-c1ccc(C=C2C(=O)N(c3ccccc3)C(=S)N(c3ccccc3)C2=O)o1,.,?,.,.
Cc1cc(C)cc(N2C(=O)NC(=O)/C(=C\C=C\c3ccco3)C2=O)c1,?,23.1µM,?,?
CC/C(=N\Nc1ccccc1)c1c(O)[nH]c(=O)[nH]c1=O,3.3µM,.,.,?
COc1ccc(C(c2nnnn2-c2c(C)cccc2C)N2CCC3(CC2)C(=O)NCN3c2ccccc2)cc1 (stereo not given),?,?,?,23.1µM
Cc1cnc(C)c(Nc2nc(C(N)Cc3ccc(C(F)(F)F)cc3)cs2)n1 (stereo not given),16.4µM,.,?,?
O=C(c1ccc2c3c(cccc13)CC2)C1CCCN(Cc2ncc[nH]2)C1 (stereo not given),?,?,.,?

# Screens deposited in PubChem BioAssay by National Center for Advancing Translational Sciences (NCATS).
